# Measured values as given in ChEMBL document CHEMBL3433997, “St. Jude Leishmania screening dataset” (2016).
# Columns and labels:
# Type in all cases: functional
# [1] = target: Solute carrier family 2, facilitated glucose transporter member 1 (Homo sapiens) (UniProt P11166); assay: ST_JUDE_LEISH: Cytotoxicity at 2uM final concentration against transgenic Leishmania Mexicana promastigotes LmGLUT1 that are glucose transport deficient and complemented with the human glucose transporter GLUT1. Activity is measured by DNA content using SYBR green in vitro
# [2] = target: Hexose transporter 1 (Plasmodium falciparum) (UniProt O97467); assay: ST_JUDE_LEISH: Cytotoxicity at 2uM final concentration against transgenic Leishmania Mexicana promastigotes LmPfHT that are glucose transport deficient and complemented with the Plasmodium falciparum hexose transporter. Activity is measured by DNA content using SYBR green in vitro
# [3] = target: Glucose transporter (Leishmania mexicana) (UniProt O61059); assay: ST_JUDE_LEISH: Cytotoxicity at 2uM final concentration against transgenic Leishmania Mexicana promastigotes LmGT2 that are glucose transport deficient and complemented with the L. Mexicana glucose transporter 2. Activity is measured by DNA content using SYBR green in vitro
# Sequence of Solute carrier family 2, facilitated glucose transporter member 1 (Homo sapiens) (P11166 whole entry): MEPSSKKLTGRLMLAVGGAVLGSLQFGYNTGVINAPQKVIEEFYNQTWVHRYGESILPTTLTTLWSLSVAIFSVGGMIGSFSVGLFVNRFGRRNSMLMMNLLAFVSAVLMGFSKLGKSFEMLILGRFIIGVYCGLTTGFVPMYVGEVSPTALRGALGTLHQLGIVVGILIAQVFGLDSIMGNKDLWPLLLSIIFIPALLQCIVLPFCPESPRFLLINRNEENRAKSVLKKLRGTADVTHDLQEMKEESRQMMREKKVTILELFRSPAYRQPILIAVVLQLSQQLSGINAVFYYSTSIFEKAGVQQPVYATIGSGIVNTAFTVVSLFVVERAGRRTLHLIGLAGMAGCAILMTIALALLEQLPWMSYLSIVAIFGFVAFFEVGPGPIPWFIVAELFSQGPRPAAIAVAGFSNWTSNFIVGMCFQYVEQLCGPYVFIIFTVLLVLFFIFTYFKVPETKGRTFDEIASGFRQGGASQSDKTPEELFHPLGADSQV
SMILES,inhibition [1] [%],inhibition [2] [%],inhibition [3] [%]
CC1(C)N=C(N)N=C(N)N1c1cccc(C(F)(F)F)c1,-1.8,-0.92,-3.44
CCCCCCN1CCCN(Cc2cccc(NC(=O)c3cc4ccccc4s3)c2)CC1,2.73,3.42,0.46
O=C(Nc1ccsc1)Nc1cccc(-c2ccc(-c3nc4cc(C(F)(F)F)ccc4[nH]3)cc2)c1,6.66,6.27,7.95
CNCCNCc1cccc(-c2cccc(-c3nc4cc(F)ccc4[nH]3)c2)c1,10.2,7.92,7.49
CCN1CCC(N(Cc2ccc(-c3ccc(C(F)(F)F)cc3)cc2)C(=O)Cn2c(CCc3cccc(F)c3F)cc(=O)c3ccccc32)CC1,-0.63,-0.01,-2.06
CC(C)c1ccc(NC(=O)c2ccc(C(=O)NC3CCN(CC4CCCCC4)C3)cc2)cc1 (stereo not drawn),3.72,4.18,3.15
CC(C)C[C@H](NC(=O)[C@H](Cc1ccccc1)N(C[C@H](Cc1ccccc1)NC(=O)OC(C)(C)C)C(=O)C(F)(F)F)C(=O)NC1CCN(Cc2ccccc2)CC1,5.24,5.7,4.2
CO/C(=C\C=C\c1cc2cc(Cl)c(Cl)cc2[nH]1)C(=O)NC1CCN(CCOc2ccccc2)CC1,8.51,7.84,0.9
Nc1c(Cl)cc(C(O)CNCCCCCOCCCc2ccc(O)c3ncccc23)cc1Cl (stereo not drawn),103,99.7,97.5
Cc1cccc2nc(-c3ccc(-c4cccc(C(=O)NCCc5cn(C)cn5)c4)s3)[nH]c12,1.8,1.96,1
C=CCn1c(SCC(=O)Nc2cc(C)ccc2OC)nc2sc(C)cc2c1=O,4.32,3.15,2.13
OCCN1CCN(c2ccc(Nc3ccnc4cc5ccccc5cc34)cc2)CC1,28.2,33.3,21.7
CCCCN(CCCC)CCCN(CCCN(CCCC)CCCC)c1cc(C)nc(Nc2ccc(Cl)cc2)n1,-0.03,0.22,0.44
COc1ccc2nccc([C@@H](O)CN3CCC(NCCOc4ccncc4)CC3)c2c1,-0.38,1.23,-0.87
COc1ccc2[nH]ccc(=NN=Cc3ccncc3)c2c1,3.57,3.95,3.39
CC1(C)S(=O)(=O)CC(O)CS1(=O)=O,3.87,3.02,2.49
